In PubChem BioAssay AID504652 (National Center for Advancing Translational Sciences (NCATS), 2011) one finds activity change, negative = inhibition data, which are given here for 25 compounds.

The whole screen tested about 360,000 compounds, of which about 11,000 (3.1%) were called active. This is one part of a sample in which actives are shown more often than they occur. Unmarked numbers belong to inactive results. Cut-off read from the data, not from the text of the source: active = activity change below about -30%; inactive = the rest.
% is set by controls: 0 for no effect and ±100 for the full control effect.

Chain of D(1A) dopamine receptor (Homo sapiens) (P21728 whole entry, looked up): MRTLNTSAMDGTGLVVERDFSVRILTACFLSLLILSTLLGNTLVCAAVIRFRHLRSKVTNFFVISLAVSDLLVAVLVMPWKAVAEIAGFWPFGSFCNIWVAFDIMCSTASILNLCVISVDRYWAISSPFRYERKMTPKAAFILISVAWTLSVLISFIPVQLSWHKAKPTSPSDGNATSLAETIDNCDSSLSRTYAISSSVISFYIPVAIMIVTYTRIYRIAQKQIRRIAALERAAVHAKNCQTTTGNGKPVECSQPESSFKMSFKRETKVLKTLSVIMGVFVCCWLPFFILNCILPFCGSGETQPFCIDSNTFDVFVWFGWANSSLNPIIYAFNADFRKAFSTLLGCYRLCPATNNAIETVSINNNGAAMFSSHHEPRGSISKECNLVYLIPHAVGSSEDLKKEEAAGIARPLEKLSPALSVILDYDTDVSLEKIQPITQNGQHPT

This assay deals with D(1A) dopamine receptor (Homo sapiens) (UniProt P21728). Nature of the assay: Antagonist of Human D 1 Dopamine Receptor: qHTS. The following applies: HEK293 TREx D1 cells, calcium flux, dopamine EC80; at 10 µM; stronger effect = lower value. The method, boiled down:
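Kinetic fluorescence of a calcium dye serves as the read-out. D1-expressing Hek293 Trex cells, induced overnight at 30 C, are exposed to compound for 180 s before an EC80 dopamine addition, then read 180 s further.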
For orientation: qHTS replaces the single test concentration by a dilution series.
For `CCc1ccccc1NC(=O)Cn1c(=O)n(-c2cccc(C)c2)c(=O)c2c1c1cc(OC)ccc1n2C`, the activity change, negative = inhibition is -1.63%.
Consider `COc1ccc(C(=O)N2CCC(c3nc4ccccc4o3)CC2)cc1`, for which the activity change, negative = inhibition was 4.96%.
The value for `Cc1ccc(NC(=O)CN2C(=O)CC(C)Sc3ccccc32)c(C)c1` (stereo unspecified) was 5.35%.
Next, `COc1cc(CN(C(=O)c2ccccc2Br)c2ccccn2)cc(OC)c1OC`: -66.6% (active); `COc1ccc(SCc2cc(=O)c3ccc(C)c(C)c3[nH]2)cc1`: 7.95%; `O=C(Cn1cnc2c(cnn2-c2ccc(F)cc2)c1=O)NCCc1ccccc1`: -6.16%.
The value for `CC(=O)Nc1c2c(nn1-c1ccc(C)cc1C)CS(=O)C2` (stereo unspecified) was -34.5% (active); that for `CCOC(=O)c1cnc(-n2nc(C)cc2C)nc1NNc1cc(C)nc(-c2ccccc2)n1` was -5.98%.
Turning to `COc1cccc(C(=O)Nc2ccc3oc(-c4ccc5ccccc5c4)nc3c2)c1`, the activity change, negative = inhibition is 7.96%.
The value for `COc1ccc(S(=O)(=O)N2CCCC2)c(C)c1C` was -24.6%.
The value for `Cc1cccc(-c2nc(SCC(=O)Nc3cc(C)on3)c3c(=O)n(C)c(=O)n(C)c3n2)c1` was -1.46%.
Next, `CCCOc1ccc(NC(=O)CC2C(=O)N(c3ccccc3)C(=O)N2Cc2ccco2)cc1` (stereo unspecified): -3.01%.
As for `Cc1cc(OCCN2CCCC2)cc(C(C)C)c1`, the activity change, negative = inhibition is -2.52%.
For `O=C(Nc1cccc(Cl)c1)c1csnn1`, the activity change, negative = inhibition is 0.926%.
The value for `Cc1ccc(C)c(N2CCN(C(=O)C3CCC(CNS(=O)(=O)c4cccs4)CC3)CC2)c1` (stereo unspecified) was 16.1%.
Next, `C/C(N)=C(/C#N)C(=O)COC(=O)C1=NN(c2ccccc2)C(=O)CC1`: -6.72%; `Cc1oc(C)c2c(=O)cc(-c3ccc4c(c3)OCO4)cc(OC(=O)c3ccc(Cl)cc3)c12`: -1.78%.
`COc1cc(C)ccc1OCCSc1nc2ccc(NC(=O)c3ccc(C)cc3)cc2s1`: the activity change, negative = inhibition was 5.21%.
Next, `CCC(CC)c1nnc(NC(=O)c2nn(C)c(=O)c3ccccc23)s1`: 0.594%; `CCOC(=O)c1ccccc1NC(=O)c1sc2nc(-c3ccc(F)cc3)cn2c1C`: 6.46%.
Next, `COC(=O)c1sccc1NC(=S)Nc1ccc(C)cc1`: -32.4% (active); `CCCNC(=O)C(CC)n1nc(CC)n2c(cc3oc(C)cc32)c1=O` (stereo unspecified): 5.42%.
The value for `O=C(CSc1ccc([N+](=O)[O-])cn1)Nc1ccc(N2CCOCC2)c(Cl)c1` was -35.4% (active); that for `C/C(=N\NC(=O)C1(C)CC1(Br)Br)c1ccc(C)cc1C` (stereo unspecified) was -58.1% (active).
For the compound `O=C(/C=C/c1ccccc1)Nc1cc(-c2nc3cc(Cl)ccc3o2)ccc1Cl`, the activity change, negative = inhibition is -9.92%.
